Test results reported in PubChem BioAssay (EPA / NIEHS).
Active and inactive are the calls of the source. The calls were made as follows: active = hit-call score of the fitted dose curve at least 0.9, where 1 is the maximum; inactive = score below 0.9.

Key:
[1] = target: Bile acid receptor (Homo sapiens) (UniProt Q96RI1); assay: ATG_IR1_CIS: Attagene CIS-FACTORIAL HepG2 Assay for human Nuclear Receptor Subfamily 1 Group H Member 4 (NR1H4), IR1 submotif (AID 2282946); settings: IR1 reporter transcription, actives raise or lower the signal
Chain of Bile acid receptor (Homo sapiens) (Q96RI1 whole entry, looked up): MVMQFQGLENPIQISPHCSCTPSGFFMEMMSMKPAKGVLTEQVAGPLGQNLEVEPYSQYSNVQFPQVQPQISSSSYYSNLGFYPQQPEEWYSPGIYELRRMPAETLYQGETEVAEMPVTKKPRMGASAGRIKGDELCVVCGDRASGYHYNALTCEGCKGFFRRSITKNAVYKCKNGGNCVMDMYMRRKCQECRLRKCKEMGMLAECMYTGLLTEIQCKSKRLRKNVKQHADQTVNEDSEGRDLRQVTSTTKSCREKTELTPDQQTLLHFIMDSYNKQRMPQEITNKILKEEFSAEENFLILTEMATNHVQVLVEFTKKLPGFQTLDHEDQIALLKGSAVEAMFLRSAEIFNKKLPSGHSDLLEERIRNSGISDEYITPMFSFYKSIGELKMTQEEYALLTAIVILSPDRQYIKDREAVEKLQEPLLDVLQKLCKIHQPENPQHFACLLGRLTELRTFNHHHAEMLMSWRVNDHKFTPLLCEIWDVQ
In short: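 HepG2 cells transiently transfected with multiplexed cis-element reporter units read endogenous transcription factor activity. After 24 h compound exposure, reporter mRNA was quantified by RT-PCR, fluorescent labelling, HpaI digestion and capillary electrophoresis; bidirectional fitting versus DMSO baseline.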

[2] = ATG_GRE_CIS: Attagene CIS-FACTORIAL HepG2 Assay for human Glucocorticoid Response Elements (GRE) (AID 2282947); settings: HepG2 GRE cis-reporter, Attagene multiplex mRNA; actives raise or lower the signal
In short: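 Reporter transcripts read by RT-PCR with capillary electrophoresis fluorescence after a 24 h chemical exposure of HepG2 cells transiently transfected with multiple cis-element reporter units. Gain or loss fitted against DMSO.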

[3] = ATG_ISRE_CIS: Attagene CIS-FACTORIAL HepG2 Assay for human Interferon Regulatory Factor 1 (IRF1) binding to an Interferon-Stimulated Response Element (ISRE) (AID 2282948); settings: HepG2 ISRE cis-reporter (Attagene), mRNA transcription readout; actives raise or lower the signal
In short: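 Multiplexed mRNA reporter readout in human liver HepG2 cells: cis-element-driven reporters transfected, compound added for 24 h, transcripts amplified, fluorescently labelled and sized by capillary electrophoresis; curve fitting bidirectional against DMSO.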

[4] = ATG_M_32_CIS: Attagene CIS-FACTORIAL HepG2 Assay for M32 Transcription Factor (Internal Marker) (AID 2282949); settings: HepG2 Attagene cis-factorial M32 reporter, mRNA; actives raise or lower the signal;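 also: background control marker of the multiplexed CIS panel rather than a real target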
In short: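 HepG2 human liver cells transiently transfected with cis-promoter-driven multiple reporter transcription units, dosed 24 h. Reporter mRNA quantified by RT-PCR, FAM-labelled primer extension, HpaI digest and capillary electrophoresis; bidirectional fit versus DMSO baseline.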

[5] = ATG_M_06_CIS: Attagene CIS-FACTORIAL HepG2 Assay for M06 Transcription Factor (Internal Marker) (AID 2282950); settings: HepG2 Attagene CIS-FACTORIAL M06 internal marker reporter; actives raise or lower the signal
In short: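 Measured 24 h post-dosing in transiently transfected HepG2 cells, this internal-marker endpoint reports reporter mRNA via RT-PCR with fluorescent primer extension and capillary electrophoresis. DMSO served as negative control and baseline for bidirectional fitting.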

[6] = target: Hypoxia-inducible factor 1-alpha (Homo sapiens) (UniProt Q16665); assay: ATG_HIF1a_CIS: Attagene CIS-FACTORIAL HepG2 Assay for human Hypoxia Inducible Factor 1 (HIF1A) (AID 2282951); settings: HepG2 Attagene cis-factorial HIF1a reporter transcription; actives raise or lower the signal
Chain of Hypoxia-inducible factor 1-alpha (Homo sapiens) (Q16665 whole entry, looked up): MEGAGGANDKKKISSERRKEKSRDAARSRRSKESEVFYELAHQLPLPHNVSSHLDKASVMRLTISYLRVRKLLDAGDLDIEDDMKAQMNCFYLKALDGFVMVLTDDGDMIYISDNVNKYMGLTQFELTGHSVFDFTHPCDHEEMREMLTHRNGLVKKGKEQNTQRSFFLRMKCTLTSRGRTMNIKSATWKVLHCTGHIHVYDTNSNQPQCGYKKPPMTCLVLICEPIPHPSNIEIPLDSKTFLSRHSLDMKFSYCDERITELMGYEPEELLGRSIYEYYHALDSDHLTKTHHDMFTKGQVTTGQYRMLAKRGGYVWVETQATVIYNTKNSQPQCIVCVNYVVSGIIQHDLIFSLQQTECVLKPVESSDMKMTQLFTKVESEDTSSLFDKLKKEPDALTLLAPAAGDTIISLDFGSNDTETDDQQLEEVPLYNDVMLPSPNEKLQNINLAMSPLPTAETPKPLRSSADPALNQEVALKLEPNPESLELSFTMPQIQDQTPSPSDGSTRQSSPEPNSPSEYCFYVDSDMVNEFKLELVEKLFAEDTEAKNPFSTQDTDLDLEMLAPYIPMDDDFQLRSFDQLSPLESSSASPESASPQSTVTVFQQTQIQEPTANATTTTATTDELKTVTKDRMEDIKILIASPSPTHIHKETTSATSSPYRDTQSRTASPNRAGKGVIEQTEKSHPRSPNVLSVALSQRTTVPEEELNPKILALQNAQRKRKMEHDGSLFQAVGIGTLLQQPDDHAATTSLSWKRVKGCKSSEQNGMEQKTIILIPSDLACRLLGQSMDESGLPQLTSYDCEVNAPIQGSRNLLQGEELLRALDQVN
In short: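 HepG2 cells transiently transfected with multiple cis-regulated reporter transcription units measure endogenous transcription factor activity. After 24 h exposure, reporter mRNA is quantified by RT-PCR with 6-FAM labelling, HpaI digestion and capillary electrophoresis. Bidirectional fitting against DMSO.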

[7] = target: Heat shock factor protein 1 (Homo sapiens) (UniProt Q00613); assay: ATG_HSE_CIS: Attagene CIS-FACTORIAL HepG2 Assay for human Heat Shock Transcription Factor 1 (HSE) (AID 2282953); settings: HepG2 HSE cis-reporter, Attagene RNA transcription; actives raise or lower the signal
Chain of Heat shock factor protein 1 (Homo sapiens) (Q00613 whole entry, looked up): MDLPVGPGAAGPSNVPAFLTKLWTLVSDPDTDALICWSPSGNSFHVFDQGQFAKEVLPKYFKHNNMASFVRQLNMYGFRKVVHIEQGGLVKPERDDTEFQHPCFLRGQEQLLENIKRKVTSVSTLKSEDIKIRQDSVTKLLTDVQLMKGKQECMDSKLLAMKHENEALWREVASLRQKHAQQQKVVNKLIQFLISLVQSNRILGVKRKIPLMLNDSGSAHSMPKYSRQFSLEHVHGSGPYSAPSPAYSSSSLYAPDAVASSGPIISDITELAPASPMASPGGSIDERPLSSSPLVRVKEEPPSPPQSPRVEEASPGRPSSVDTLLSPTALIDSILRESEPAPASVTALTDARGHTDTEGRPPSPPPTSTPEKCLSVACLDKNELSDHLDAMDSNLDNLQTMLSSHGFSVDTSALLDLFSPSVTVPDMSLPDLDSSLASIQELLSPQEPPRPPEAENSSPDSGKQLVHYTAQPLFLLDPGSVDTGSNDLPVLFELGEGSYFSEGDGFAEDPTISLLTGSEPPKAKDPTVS
In short: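 Reporter mRNA induction in HepG2 is measured 24 h after dosing, using transiently transfected multiplexed cis-regulated reporter units. Signal comes from capillary electrophoresis of labelled RT-PCR products, with DMSO as negative control.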

[8] = ATG_MRE_CIS: Attagene CIS-FACTORIAL HepG2 Assay for human Metal Responsive Element (MRE) (AID 2282954); settings: HepG2 MRE cis-reporter transcription, Attagene multiplex; actives raise or lower the signal
In short: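 Endogenous MRE-dependent transcription read as reporter mRNA in transiently transfected human HepG2 cells at 24 h. RNA reverse-transcribed, PCR-amplified, labelled and resolved by capillary electrophoresis; gain or loss relative to DMSO.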

[9] = ATG_PBREM_CIS: Attagene CIS-FACTORIAL HepG2 Assay for human Phenobarbital-responsive Enhancer Module (PBREM) (AID 2282955); settings: HepG2 PBREM cis-reporter, Attagene multiplexed transcription; actives raise or lower the signal
In short: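 HepG2 cells transiently transfected with multiple cis-regulated reporter units measure endogenous transcription factor activity; 24 h compound exposure. Reporter mRNA quantified by RT-PCR, fluorescent labelling, HpaI digestion and capillary electrophoresis; bidirectional fit versus DMSO.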

[10] = target: Paired box protein Pax-6 (Homo sapiens) (UniProt P26367); assay: ATG_Pax6_CIS: Attagene CIS-FACTORIAL HepG2 Assay for human Paired Box 6 (PAX6) (AID 2282956); settings: HepG2 CIS-FACTORIAL PAX6 reporter transcription, RNA readout; actives raise or lower the signal
Chain of Paired box protein Pax-6 (Homo sapiens) (P26367 whole entry, looked up): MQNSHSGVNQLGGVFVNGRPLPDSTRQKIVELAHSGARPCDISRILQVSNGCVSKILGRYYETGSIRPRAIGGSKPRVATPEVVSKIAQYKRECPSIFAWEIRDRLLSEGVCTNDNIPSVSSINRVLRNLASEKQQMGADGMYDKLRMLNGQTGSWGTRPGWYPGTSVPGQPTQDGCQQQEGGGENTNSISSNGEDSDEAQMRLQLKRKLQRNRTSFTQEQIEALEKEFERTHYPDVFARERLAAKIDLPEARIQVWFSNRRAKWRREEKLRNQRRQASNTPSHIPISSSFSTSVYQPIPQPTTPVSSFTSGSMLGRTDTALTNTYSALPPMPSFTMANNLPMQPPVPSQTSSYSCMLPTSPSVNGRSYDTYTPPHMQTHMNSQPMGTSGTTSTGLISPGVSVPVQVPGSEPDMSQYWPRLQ
In short: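 Fluorescent RT-PCR products separated by capillary electrophoresis report PAX6-linked promoter mRNA in HepG2 cells 24 h post-dose. Curves fitted bidirectionally, DMSO as negative control.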

[11] = ATG_PPRE_CIS: Attagene CIS-FACTORIAL HepG2 Assay for human Peroxisome Proliferator-activated Response Element (PPRE) (AID 2282958); settings: HepG2 PPRE cis-element reporter, Attagene transcription factor profiling; actives raise or lower the signal
In short: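 HepG2 cells are transiently transfected with multiplexed cis-promoter reporter units to report endogenous PPAR activity. After 24 h dosing, reporter mRNA is read by RT-PCR and capillary electrophoresis. Fitting is bidirectional against DMSO.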

[12] = ATG_RORE_CIS: Attagene CIS-FACTORIAL HepG2 Assay for human RAR-related Orphan Receptor Element (RORE) (AID 2282959); settings: HepG2 Attagene cis-factorial RORE reporter, mRNA; actives raise or lower the signal
In short: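 HepG2 cells carrying transiently transfected cis-regulated reporter units; RORE-driven reporter mRNA quantified 24 h post-dosing by RT-PCR, 6-FAM primer extension, HpaI digestion and capillary electrophoresis. Bidirectional fit versus DMSO.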

[13] = ATG_Sox_CIS: Attagene CIS-FACTORIAL HepG2 Assay for human SRY-box transcription factor (SOX) (AID 2282960); settings: HepG2 Attagene cis-factorial SOX reporter, mRNA; actives raise or lower the signal
In short: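 HepG2 cells transiently transfected with multiple cis-regulated reporter units, then dosed for 24 h. Reporter mRNA quantified by RT-PCR, fluorescent labelling, HpaI digestion and capillary electrophoresis; bidirectional fit versus DMSO.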

[14] = target: Transcription factor Sp1 (Homo sapiens) (UniProt P08047); assay: ATG_Sp1_CIS: Attagene CIS-FACTORIAL HepG2 Assay for human Specificity Protein 1 (Sp1) (AID 2282961); settings: HepG2 Sp1 cis-reporter transcription, actives raise or lower the signal
Chain of Transcription factor Sp1 (Homo sapiens) (P08047 whole entry, looked up): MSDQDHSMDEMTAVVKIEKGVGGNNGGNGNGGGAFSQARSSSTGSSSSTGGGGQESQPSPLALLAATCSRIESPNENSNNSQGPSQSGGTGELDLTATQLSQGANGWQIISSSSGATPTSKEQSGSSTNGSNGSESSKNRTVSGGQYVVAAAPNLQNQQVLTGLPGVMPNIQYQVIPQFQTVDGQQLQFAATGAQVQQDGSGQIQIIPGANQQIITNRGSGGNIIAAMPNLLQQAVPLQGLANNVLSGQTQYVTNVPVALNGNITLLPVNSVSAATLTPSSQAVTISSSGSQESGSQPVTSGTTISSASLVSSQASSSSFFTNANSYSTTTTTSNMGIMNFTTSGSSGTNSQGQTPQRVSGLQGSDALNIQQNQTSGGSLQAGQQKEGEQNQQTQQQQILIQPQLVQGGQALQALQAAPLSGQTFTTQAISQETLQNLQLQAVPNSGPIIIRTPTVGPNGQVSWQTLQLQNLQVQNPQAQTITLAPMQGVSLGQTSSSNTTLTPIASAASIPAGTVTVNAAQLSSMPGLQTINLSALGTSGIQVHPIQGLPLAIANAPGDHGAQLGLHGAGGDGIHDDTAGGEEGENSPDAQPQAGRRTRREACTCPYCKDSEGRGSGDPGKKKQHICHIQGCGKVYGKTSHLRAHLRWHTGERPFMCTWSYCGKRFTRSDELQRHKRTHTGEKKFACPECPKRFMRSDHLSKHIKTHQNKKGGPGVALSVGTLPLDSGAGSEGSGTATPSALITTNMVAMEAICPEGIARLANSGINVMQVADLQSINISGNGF
In short: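 HepG2 cells transiently transfected with multiplexed cis-regulated reporter constructs, chemical exposure 24 h. Reporter mRNA quantified by RT-PCR with capillary electrophoresis; bidirectional fit relative to DMSO.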

[15] = ATG_SREBP_CIS: Attagene CIS-FACTORIAL HepG2 Assay for human Sterol Regulatory Element Binding (SREBP) (AID 2282962); settings: HepG2 Attagene cis-factorial SREBP reporter, mRNA; actives raise or lower the signal
In short: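 Endogenous factor activity is measured in HepG2 through multiplexed reporter units under cis-element control. Following a 24 h incubation, reporter transcripts are reverse-transcribed, PCR-amplified and sized by capillary electrophoresis; activity is fitted in both directions relative to DMSO.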

[16] = target: Signal transducer and activator of transcription 3 (Homo sapiens) (UniProt P40763); assay: ATG_STAT3_CIS: Attagene CIS-FACTORIAL HepG2 Assay for human Signal Transducer and Activator of Transcription 3 (STAT3) (AID 2282963); settings: HepG2, Attagene cis-factorial STAT3 reporter transcription; actives raise or lower the signal
Chain of Signal transducer and activator of transcription 3 (Homo sapiens) (P40763 whole entry, looked up): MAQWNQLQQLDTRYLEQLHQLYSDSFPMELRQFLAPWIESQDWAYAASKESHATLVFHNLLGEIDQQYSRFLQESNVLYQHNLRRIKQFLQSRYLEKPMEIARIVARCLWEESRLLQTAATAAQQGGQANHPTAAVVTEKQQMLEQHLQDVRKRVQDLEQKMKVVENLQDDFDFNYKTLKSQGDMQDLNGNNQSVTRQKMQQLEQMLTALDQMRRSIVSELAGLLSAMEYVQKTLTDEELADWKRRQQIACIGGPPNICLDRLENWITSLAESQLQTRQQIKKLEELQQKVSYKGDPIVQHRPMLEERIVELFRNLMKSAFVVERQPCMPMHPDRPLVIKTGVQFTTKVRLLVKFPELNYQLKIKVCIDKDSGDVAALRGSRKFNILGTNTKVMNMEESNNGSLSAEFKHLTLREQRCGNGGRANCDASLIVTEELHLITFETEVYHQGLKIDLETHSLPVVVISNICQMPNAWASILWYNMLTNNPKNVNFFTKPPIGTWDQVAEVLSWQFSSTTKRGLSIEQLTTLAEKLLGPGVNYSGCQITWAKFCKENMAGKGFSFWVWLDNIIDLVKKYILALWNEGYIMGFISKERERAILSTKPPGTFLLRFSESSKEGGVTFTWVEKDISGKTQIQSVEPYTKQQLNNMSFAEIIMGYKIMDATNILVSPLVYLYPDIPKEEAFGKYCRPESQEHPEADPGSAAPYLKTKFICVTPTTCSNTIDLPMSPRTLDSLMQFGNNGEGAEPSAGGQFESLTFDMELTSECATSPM
In short: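 Readout is reporter transcript quantified by RT-PCR and capillary electrophoresis, with 6-FAM primer extension and HpaI digestion. Total RNA is taken 24 h after dosing transiently transfected HepG2 carrying cis-regulated reporter units. Bidirectional fit against DMSO.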

[17] = ATG_TA_CIS: Attagene CIS-FACTORIAL HepG2 Assay for human TA Basal Promoter (AID 2282964); settings: HepG2 Attagene CIS-factorial TA basal promoter reporter; actives raise or lower the signal
In short: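 Cis-factorial format in HepG2: reporters report endogenous factors, not chimeric Gal4 fusions. After 24 h treatment, reporter transcripts were measured by RT-PCR-capillary electrophoresis fluorescence, analysed bidirectionally versus DMSO.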

[18] = ATG_PXRE_CIS: Attagene CIS-FACTORIAL HepG2 Assay for human Pregnane X Receptor Element (PXRE) (AID 2282957); settings: HepG2 Attagene CIS-FACTORIAL PXRE reporter, mRNA; actives raise or lower the signal
In short: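 Endogenous transcription factor activity in HepG2 was gauged through induction of reporter mRNA driven by a cis-regulating promoter element, sampled 24 h post-treatment. Activity was fitted in both directions against DMSO negative control.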

[19] = target: Hepatocyte nuclear factor 6 (Homo sapiens) (UniProt Q9UBC0); assay: ATG_HNF6_CIS: Attagene CIS-FACTORIAL HepG2 Assay for human Hepatocyte Nuclear Factor 6 (HNF6) (AID 2282952); settings: HepG2 Attagene cis-factorial HNF6 reporter transcription; actives raise or lower the signal
Chain of Hepatocyte nuclear factor 6 (Homo sapiens) (Q9UBC0 whole entry, looked up): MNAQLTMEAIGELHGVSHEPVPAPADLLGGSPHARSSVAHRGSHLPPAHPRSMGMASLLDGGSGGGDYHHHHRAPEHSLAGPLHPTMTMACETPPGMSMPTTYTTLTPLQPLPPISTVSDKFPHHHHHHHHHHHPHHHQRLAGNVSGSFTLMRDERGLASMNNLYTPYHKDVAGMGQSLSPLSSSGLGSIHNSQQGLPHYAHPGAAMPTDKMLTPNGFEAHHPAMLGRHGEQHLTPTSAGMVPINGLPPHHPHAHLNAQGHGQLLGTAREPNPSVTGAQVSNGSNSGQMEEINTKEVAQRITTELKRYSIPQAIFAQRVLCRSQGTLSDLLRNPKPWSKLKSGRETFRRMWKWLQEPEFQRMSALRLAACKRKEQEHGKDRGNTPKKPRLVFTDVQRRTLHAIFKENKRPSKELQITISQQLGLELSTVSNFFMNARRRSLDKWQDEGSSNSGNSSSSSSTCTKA
In short: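 Endogenous transcription factor activity in human HepG2 liver cells was captured through cis-regulated reporter constructs. After 24 h treatment, reporter mRNA was measured by RT-PCR with capillary electrophoresis, and activity was fitted in both directions relative to DMSO.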

Measured: AC50

CCOC(=O)CC(=O)C(F)(F)C(F)(F)F
not listed: [18] | [19]
inactive: all other assays above

CCOCN(C(=O)CS(=O)(=O)O)c1c(C)cccc1CC
active: [18] 42 µM
not listed: [9] | [19]
inactive: all other assays above

CCN=C1C=CC(=C(c2ccc(N(CC)CC)cc2)c2ccc(N(CC)CC)cc2)c2ccccc21
active: [1] 911 nM | [3] 916 nM | [6] 1.1 µM | [8] 1.03 µM | [9] 47.8 nM | [10] 1.78 µM | [13] 76.2 nM | [17] 1.23 µM
not listed: [7] | [12] | [18]
inactive: all other assays above

CSc1ccc(O)cc1C
active: [18] 44.3 µM
not listed: [12]
inactive: all other assays above

CO[Si](C)(CCC(F)(F)C(F)(F)C(F)(F)C(F)(F)C(F)(F)C(F)(F)F)OC
not listed: [7] | [9] | [19]
inactive: all other assays above
